# F-actin modifier: alters cytoskeleton assembly in HUVEC cells | inhibition, % at 2 µM | HUVEC TNFa F-actin phalloidin imaging, high content | 91,000 compounds, 0.18% hits | AID 836;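 active means inhibition above the batch mean plus 3 SD and confirmed as a hit by visual image inspection, cut at about 30% in these data, passing the limit was not always enough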
# CYP2C19 activ: increases human CYP2C19 enzyme activity; P33261; recombinant CYP2C19, luciferin-H EGE luminescence; active compounds read high; 0 = fully inhibited enzyme, 1 = untreated enzyme; activation factor at 5 µM; 96,000 tested, under 10 active; AID 1025;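 active means activation factor of at least 2 at 5 µM in the primary screen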;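 further: 0 = wells with 2.5 mM tranylcypromine and 1 = vehicle-only wells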
# Target sequence (P33261 whole entry, looked up): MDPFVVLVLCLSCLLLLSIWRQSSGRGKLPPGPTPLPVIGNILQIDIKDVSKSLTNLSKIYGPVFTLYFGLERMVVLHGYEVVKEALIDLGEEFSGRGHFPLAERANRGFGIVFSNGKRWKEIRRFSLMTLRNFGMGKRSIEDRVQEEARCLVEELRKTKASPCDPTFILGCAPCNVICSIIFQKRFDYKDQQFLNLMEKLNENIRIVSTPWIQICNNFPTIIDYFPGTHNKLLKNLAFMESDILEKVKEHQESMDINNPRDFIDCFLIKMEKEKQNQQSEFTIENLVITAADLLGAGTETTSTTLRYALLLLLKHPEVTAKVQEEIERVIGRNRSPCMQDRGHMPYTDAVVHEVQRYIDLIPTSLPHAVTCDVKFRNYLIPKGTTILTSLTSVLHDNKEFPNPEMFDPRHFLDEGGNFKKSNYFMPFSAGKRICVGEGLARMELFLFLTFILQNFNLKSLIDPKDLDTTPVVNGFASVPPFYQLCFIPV
# CYP2C9 activ: CYP2C9 (human) activation. activation factor at 5 µM. recombinant CYP2C9, luciferin-H conversion, luminescence; active compounds read high; factor 1 = untreated enzyme, 0 = blocked. P11712. 96,000 compounds, 1.4% hits. AID 1024;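 active means activation factor of 2 or more for CYP2C9 at a 5 µM dose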;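 further: 0 = sulfaphenazole-blocked wells and 1 = vehicle-only wells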
# CYP2C9 inhib: inhibitors of human CYP2C9. P11712. CYP2C9 Supersomes, luciferin-H conversion, luminescence. inhibition, % at 5 µM. 96,000 compounds, 20% hits. AID 777;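 active means blocking of liver enzyme CYP2C9 beyond about 50% at 5 µM, limit read from the data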
# CYP2C19 inh: human CYP2C19 inhibition; inhibition, % at 5 µM; 96,000 compounds, 21% hits; P33261; CYP2C19 Supersomes, luciferin-H EGE luminescence, 30 min;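 active means CYP2C19 inhibition above a set limit at 5 µM in the primary screen, cut at about 50% in these data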;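 further: plate controls were negative control wells for no effect and 2.5 mM tranylcypromine positive control for full effect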
# E-sel TNF inh: blocks E-selectin expression induced by TNF alpha; HUVEC TNFa-induced E-selectin immunofluorescence, high content; inhibition, % at 2 µM; 120,000 compounds, 0.71% hits; AID 1246;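 active means inhibition above the batch mean plus 3 SD, and confirmed as a hit on visual image review, cut at about 43% in these data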;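 further: 0% = TNF-stimulated DMSO wells and 100% = unstimulated control wells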
# * hit, by the source's call; x = no result shown. A selection: hits, their analogues and other compounds. The true share with any hit is near 22%.
SMILES,F-actin modifier,CYP2C19 activ,CYP2C9 activ,CYP2C9 inhib,CYP2C19 inh,E-sel TNF inh
O=C(CSCc1ccco1)NC1CCCC1,x,x,x,x,x,-8
Cc1noc(C)c1COC(=O)CCc1nc2ccccc2s1,-17,0.4,0.5,48,59*,7
CC(=O)NC1=NC(=O)C(C)S1 (stereo not drawn),-5,1.1,1,0,-7,11
CC(=O)Nc1sc2c(c1CN1CCN(c3ccc(F)cc3)CC1)CCCC2,2,0.1,0.7,30,86*,-15
O=C(NCCc1c[nH]c2ccccc12)C(=O)NCC1OCCCN1S(=O)(=O)c1ccccc1 (stereo not drawn),x,x,x,x,x,12
CC(=O)c1ccc(N2CCC(c3cc(-c4ccc(Cl)cc4)n[nH]3)CC2)c([N+](=O)[O-])c1,-27,0.4,0.4,57*,56*,7
CN1C(=O)CC(P(=O)(c2ccccc2)c2ccccc2)N(C)C1=O (stereo not drawn),x,1,1.1,-10,-2,-23
COc1ccc(N(C(=O)c2ccco2)S(=O)(=O)c2ccc(F)cc2)cc1,-6,x,x,x,x,7
O=C1CCC(=O)N1c1ccc(CSc2nc3ccccc3[nH]2)cc1,0,0.4,0.4,62*,64*,-2
COC(=O)c1sccc1NC(=S)N1CCC(C)CC1,x,0.8,0.8,21,21,7
Fc1ccccc1CSc1nnnn1-c1ccc2c(c1)OCO2,x,0.1,0.6,42,92*,-6
Cc1cc(C(=O)NP(=O)(N2CCOCC2)N2CCOCC2)c(C)n1-c1ccc(N(C)C)cc1,x,x,x,x,x,9
O=C(NCc1ccccc1Cl)c1ccc(-c2ccccc2)cc1,x,x,x,x,x,-14
O=C(c1cc2nc(-c3ccco3)cc(C(F)(F)F)n2n1)N1CCN(c2ccc(F)cc2)CC1,3,0.2,0.4,64*,81*,x
CCOC(=O)C1=C(CC)Nc2ccccc2N=C1NC(=O)c1ccc(S(=O)(=O)N2CCOCC2)cc1,x,x,x,x,x,37
C=C(C)CSc1nc2c(cc1C#N)CCC2,-19,0.2,0.6,45,80*,x
O=C(CSCC(=O)N1CCCCC1)OCC(=O)c1c[nH]c2ccccc12,44,0.3,1.7,-75,69*,-2
COc1ccc(N2CCN(CCNC(=O)C3CCN(S(=O)(=O)c4cccs4)CC3)CC2)cc1,-25,0.9,0.9,12,8,-11
C/C(=N/NS(C)(=O)=O)c1ccc2ccccc2c1,-6,0.7,0.3,73*,27,21
Cn1nnnc1SCc1nnc(-c2ccc(F)cc2)o1,5,1.2,1.3,-25,-16,-14
CCCn1c2c(c(O)c(C(=O)Nc3ccc(OC)cc3)c1=O)CCCC2,5,0.9,0.2,79*,6,-13
CCOc1cc(N2CCOCC2)c(OCC)cc1NC(=O)CN1C(=O)NC2(CCc3ccccc32)C1=O (stereo not drawn),1,0.8,0.6,44,21,-4
CCOC(=O)Cc1csc(NC(=O)CCN2C(=O)c3ccccc3C2=O)n1,7,0.3,0.2,76*,69*,x
Clc1ccc(OCCN2CCN(c3ncnc4sccc34)CC2)cc1,x,0.2,0.4,56*,84*,-34
CCN1C(=O)CC(Sc2ccccc2N)C1=O (stereo not drawn),6,0.5,0.6,41,54*,19
SMILES,F-actin modifier,CYP2C19 activ,CYP2C9 activ,CYP2C9 inhib,CYP2C19 inh,E-sel TNF inh
O=C(CSc1ncnc2c1oc1ccccc12)NCc1ccc(F)cc1,4,0.3,0.3,72*,65*,-12
COc1ccc(/C(O)=C2/C(=O)C(=O)N(Cc3cccnc3)C2c2ccco2)cc1OC (stereo not drawn),-16,0.7,0.6,37,26,-47
COCCNc1oc(-c2ccc(Cl)cc2)nc1C#N,-14,0.2,0.3,73*,79*,-36
CN(C)c1nc(SCCOC(=O)c2ccccc2)nc(N(C)C)n1,-8,0,0.4,62*,99*,-10
CCOC(=O)N1CCN(C(=S)NC(=O)c2cncc(Br)c2)CC1,x,x,x,x,x,89*
C#CCOc1ccc(Br)cc1/C=N/O,-7,0.4,0.3,66*,64*,8
C=CCn1c(=O)/c(=C/c2ccc(C)o2)s/c1=C(/C#N)C(=O)c1ccccc1,-23,1,0.7,29,4,2
Cc1ccc(NC(=O)c2oc3c(c2C)C(=O)CC(C)(C)C3)cc1,-2,0.2,0.9,11,77*,-28
COC(=O)c1ccccc1NC(=O)CC(NCc1ccccc1)C(=O)O (stereo not drawn),-10,x,x,x,x,-21
CCCCCCSC1=C(C#N)C(c2ccc(O)cc2)CC(=O)N1 (stereo not drawn),14,0.4,0.3,74*,63*,6
c1ccc(-n2c(Cc3cn4ccsc4n3)nnc2N2CCOCC2)cc1,32,1.1,1.1,-13,-8,-19
CCOC(=O)CSc1nc2ccsc2c(=O)n1C1CCN(C(=O)OCC)CC1,-21,0.6,0.4,62*,42,x
COc1cc(C(=O)NCCC(=O)NC2CCCCCCC2)cc(OC)c1OC,x,0.2,0.6,37,83*,x
N#Cc1c(-n2cccc2)cccc1-n1cccc1,8,0.4,3.7*,-270,62*,-18
COc1ccc(-c2nc(CS(=O)CC(=O)NCc3ccc(Cl)cc3)c(C)o2)cc1 (stereo not drawn),x,0.2,0.2,79*,80*,x
C=C(C)CSc1nc2c(c(=O)[nH]c(=O)n2C)n1CCC(C)C,10,0.7,0.3,70*,27,x
CN1CCC(=NNc2ncnc3sc4c(c23)CCCC4)CC1,x,x,x,x,x,14
COCCCNC(=O)c1cn(Cc2c(F)cccc2Cl)nn1,-5,0.9,0.8,17,14,10
COc1ccccc1C/C(N)=N/OC(=O)c1cccc([N+](=O)[O-])c1,-3,0.9,2.4*,-142,9,-65
Cc1nc(SCC(=O)c2cccc([N+](=O)[O-])c2)n[nH]1,32,0.6,1,4,39,-27
CC(=O)NC1=C(C#N)C(c2ccccc2)c2c(ccc3ccccc23)O1 (stereo not drawn),12,0.1,0,95*,91*,x

# Screening data deposited in PubChem by several laboratories.
